Here are results for 40 compounds from the supplement of paper PMC7801607.

SMILES strings stand for the structures.

This assay has as its system Plasmodium berghei ANKA liver stage in HepG2-A16-CD81. The assay is described as follows: % inhibition of liver stage parasite viability (luciferase); higher = more inhibition. The following applies: 5 µM; 48 h. The method, then:
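Single-concentration screen of the MMV Pandemic Response Box. P. falciparum NF54 asexual blood stages: pLDH assay, 72 h at 37 °C, 2 and 20 µM, n=2. Stage IV/V gametocytes (NF54): luciferase reporter (NF54-Pfs16-GFP-Luc, 48 h), ATP bioluminescence (24 h) and PrestoBlue (48 h) at 1 and 5 µM, n=1. P. berghei liver stage (luciferase in HepG2-A16-CD81, 48 h post infection) at 5 µM, n=4. All normalised to DMSO and kill controls as % inhibition.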
On to `CC#C[C@]1(O)CC[C@H]2[C@@H]3CCC4=CC(=O)CCC4=C3[C@@H](c3ccc(N(C)C)cc3)C[C@@]21C`, for which the “% inhibition of liver stage parasite viability” value (from here on “% inhibition”) was 15.2%.
As to `Nc1ccc2oc(=O)ccc2c1I`, the “% inhibition” value came out at 6.97%.
The same measure for `CCCCCCCCC(CP(=O)(O)C(C)N)C(=O)O` (stereo not given): 24.3%; for `O=C(Nc1nnc(-c2ccccc2)o1)c1ccc(F)cc1`: 53.8%; for `COc1ccc(CNC(=O)C2CCN([C@H](C)c3cccc4ccccc34)CC2)cc1`: 19.6%.
With `CCNC(=O)Nc1cc2c(-c3ccnc(C)c3)ccc(CNC(=O)OC)c2cn1` the figure was 25.9%; with `OC(Cn1cncn1)(Cn1cncn1)c1ccc(F)cc1F`, 19.2%; with `Nc1ccc(-c2nc3cc(C(F)(F)F)ccc3n2C23CC4CC(CC(C4)C2)C3)cc1`, 20.5%.
Turning to `CONC(=N)c1ccc(-c2ccc(-c3ccc(C(=N)NOC)cc3)o2)cc1`, the “% inhibition” value is 4.65%.
As for `CC(C)Oc1ccc(-n2cnc3cc(/C=C\c4ccc(C(C)(C)O)cc4)ccc32)cc1`, the “% inhibition” value was 20.4%.
For the compound `CCOC(=O)/C=C/[C@H](C[C@@H]1CCNC1=O)NC(=O)[C@@H](CC(=O)[C@@H](NC(=O)c1cc(C)on1)C(C)C)Cc1ccc(F)cc1`, the “% inhibition” value was -3.33%.
With `Clc1ccc(COC(Cn2ccnc2)c2ccc(Cl)cc2Cl)c(Cl)c1` (stereo not given) the figure was 33.2%; with `CN(C)CCCNC(=O)c1ccc(-c2cc(O)c3ncccc3c2)cc1`, 24.5%; with `Cc1ccc(NC(=O)c2cc(Cl)ccc2O)cc1`, 78.5%.
Turning to `CCc1cc(CCC(=O)Nc2ccccc2O)c(=O)[nH]c1C`, the “% inhibition” value amounted to 17.8%.
The same measure for `N[C@@H]1CN(c2c(F)cc3c(=O)c(C(=O)O)cn([C@@H]4C[C@@H]4F)c3c2Cl)CC12CC2`: -19.2%.
For `CC(C)C(=O)N[C@H]1[C@H]([C@H](O)[C@H](O)CO)OC(C(=O)O)=C[C@@H]1N=[N+]=[N-]`, the “% inhibition” value was found to be 10.3%.
The same measure for `CC(C)(C)c1cc(CCC(=O)N2CCC2)cc(C(C)(C)C)c1O`: 21.9%; for `C=C(C)[C@@H]1CC[C@]2(C(=O)O)CC[C@]3(C)[C@H](CC[C@@H]4[C@@]5(C)CC[C@H](O)C(C)(C)[C@@H]5CC[C@]43C)[C@@H]12`: 57%; for `C[C@H](NC(=O)C(=O)Nc1ccccc1C(C)(C)C)C(=O)N[C@@H](CC(=O)O)C(=O)COc1c(F)c(F)cc(F)c1F`: 5.8%.
Regarding `O=C1c2cccc3cccc(c23)C(=O)N1CC1CO1` (stereo not given), the “% inhibition” value worked out at 14.1%.
The same measure for `COc1cc(NS(=O)(=O)c2ccc(C)cc2)c2ncccc2c1`: 48.9%.
With `CC[C@H](CO)Nc1nc(NCc2ccccc2)c2ncn(C(C)C)c2n1` the figure was 26.6%.
The same measure for `COc1ccc2sc3c(c2c1)NC(C)CNC3=O` (stereo not given): -51.9%; for `CCOC(=O)Nc1cc(NC(C)CC(C)CN(CC)CC)c2nc(-c3ccccc3)c(-c3ccccc3)nc2n1` (stereo not given): 55.5%.
With `Cc1onc(-c2ccccc2Cl)c1C(=O)N[C@@H]1C(=O)N2[C@@H]1SC(C)(C)[C@@H]2C(=O)O`, the “% inhibition” value turned out to be 17.1%.
The same measure for `CC(C)(C)c1ccc(C(Cn2cccc(C(F)(F)F)c2=O)NC2Cc3ccccc3C2)cc1` (stereo not given): 2.01%; for `CCc1cc(O)c(Oc2ccc(C(N)=O)cc2F)cc1F`: 8.75%.
With `O=C(NCc1ccccc1Cl)c1cnc2ccccc2n1` the figure was 12.6%.
With `C=C(C)n1c(=O)n(Cc2ccccc2C)c2ccccc21` the figure was 19.1%; with `Cc1nc(-c2ccc(C3N(C)c4ccc(F)cc4C(=O)N3c3ccccc3)s2)cs1` (stereo not given), 31.9%; with `C[C@H](Cn1cnc2c(N)ncnc21)OCP(=O)(O)O`, 9.32%.
For `C[C@@H](O)[C@H](N)C(=O)NS(=O)(=O)c1cccc(-c2ccc3[nH]ncc3c2)c1`, the “% inhibition” value came out at 31.2%.
With `Cc1cc(C)n2nc(C(=O)NS(=O)(=O)c3c(C)cccc3OC(F)(F)F)nc2n1` the figure was 37%; with `CSc1ccc2c(c1)C(N1CCN(C)CC1)Cc1ccccc1S2` (stereo not given), 23%.
Turning to `CC(C)Cn1c(=O)n(C)c(=O)c2c(-c3cncn3C)n(Cc3cccc4ccccc34)nc21`, the “% inhibition” value was -8.38%.
With `Clc1ccc(Cn2c(CN3CCCC3)nc3ccccc32)cc1` the figure was 22.9%; with `CC(C)(C)c1ccc(C(=O)NC(=O)N2CCCc3ccccc32)cc1`, 15.6%; with `O=C(/C=C/n1cnc(-c2cc(C(F)(F)F)cc(C(F)(F)F)c2)n1)NNc1cnccn1`, 11.6%.
With `c1cc(CN2CCCNCCNCCCNCC2)ccc1CN1CCCNCCNCCCNCC1` the figure was 1.46%.
